According to PubChem BioAssay (NCI):
About 79,000 compounds went through this panel and 15% of them were active in at least one assay; those are over-represented in the sample as a whole. No stated cut-off is given here; in the data, active means growth inhibition above about 70%; inactive means the rest.

Columns and labels:
[1] = NCI Yeast Anticancer Drug Screen. Data for the rad50 strain (AID 155);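 further: 0% = growth of vehicle-only cultures of the same strain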; conditions: S. cerevisiae rad50 strain growth inhibition; at 50.0 µM; stronger effect = higher value
Method in brief: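 Genetically altered yeast (DNA repair pathway); compound treatment; growth inhibition vs vehicle ctrl.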

[2] = NCI Yeast Anticancer Drug Screen. Data for the mec2-1 strain (AID 157); conditions: S. cerevisiae mec2-1 strain, at 50.0 µM, stronger effect = higher value
Method in brief: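 Each compound was tested on mec2-1 yeast, a strain altered in DNA damage repair or cell cycle control. Growth inhibition is reported relative to vehicle.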

[3] = NCI Yeast Anticancer Drug Screen. Data for the sgs1 mgt1 strain (AID 161);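 further: 0% = growth of cultures given vehicle only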; conditions: S. cerevisiae sgs1 mgt1 strain, at 50.0 µM, stronger effect = higher value
Method in brief: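 Inhibition of yeast growth, normalised to vehicle-treated controls, is reported for a strain bearing genetic alterations in DNA damage repair.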

[4] = NCI Yeast Anticancer Drug Screen. Data for the cln2 rad14 strain (AID 165);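 further: 0% = growth equal to vehicle treated cultures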; conditions: S. cerevisiae cln2 rad14 strain, at 50.0 µM, stronger effect = higher value
Method in brief: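 Test compounds were added to cln2 rad14 yeast cultures; inhibition of growth was then determined by comparison with vehicle treatment.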

[5] = NCI Yeast Anticancer Drug Screen. Data for the bub3 strain (AID 167); conditions: S. cerevisiae bub3 mutant strain, at 50.0 µM, stronger effect = higher value
Method in brief: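 Yeast carrying a defined mutation is treated with each compound, and growth is compared with that of vehicle-exposed cells to give inhibition.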

[6] = NCI Yeast Anticancer Drug Screen. Data for the mlh1 rad18 strain (AID 175); conditions: S. cerevisiae mlh1 rad18 strain growth inhibition; at 50.0 µM; stronger effect = higher value
Method in brief: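 Inhibition values reflect reduced growth of mutant yeast versus vehicle-treated controls following compound exposure; the mutations affect DNA damage repair.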

Measured: growth inhibition

O=S(=O)(O)SCC1=NCCCCN1
inactive: [1] -2.95% | [2] -5.7% | [3] -6.35% | [4] -9.4% | [5] -14.4% | [6] 0.05%

CC(=O)N(C(=O)CC(=O)N1N=C(C)C(N=Nc2cccc([N+](=O)[O-])c2)C1=O)c1ccc(Cl)cc1 (stereo not drawn)
inactive: [1] -10.3% | [2] -4.5% | [3] -5.9% | [4] -11.2% | [5] -15.1% | [6] 2%

CC(C)(C)c1cc(Br)c(O)c(CN(Cc2cc(C(C)(C)C)cc(Br)c2O)C2CCCCC2)c1
inactive: [1] 16.1% | [2] -24.9% | [3] -34.2% | [4] -14.2% | [5] -35.2% | [6] 1.35%

O=C(O)c1cc(N=Nc2ccc([N+](=O)[O-])cc2S(=O)(=O)O)ccc1O
inactive: [1] -6% | [2] -2.35% | [3] 24.3% | [4] 16.1% | [5] -19.8% | [6] -9.75%

COc1nc(NC2OC(COC(C)=O)C(OC(C)=O)C(OC(C)=O)C2OC(C)=O)c(-c2csc(N)n2)c(=O)n1C (stereo not drawn)
inactive: [1] -6.6% | [2] -26.2% | [3] -18.8% | [4] 4.35% | [5] -11.3% | [6] -4.55%

CC1=C(C(=O)CC(=O)Nc2ccc(Cl)c(Cl)c2)Sc2ccccc2N1
inactive: [1] 8.1% | [2] 21.9% | [3] -4.3% | [4] 13.7% | [5] 0.25% | [6] 20.9%

C[C@@H]1CN(c2ccccc2)C[C@H](C)OS(=O)O1 (stereo partly drawn)
inactive: [1] 2.65% | [2] -1.95% | [3] -12.8% | [4] -16.6% | [5] -6.95% | [6] -0.7%

CC1=CC[N+](C)(C)C(C(N)=O)C1 (stereo not drawn)
inactive: [1] -5% | [2] -12.8% | [3] -17.2% | [4] 9.95% | [5] 20.9% | [6] -18.1%

CC1Cc2c(cc(N)nc2Br)NC1=O (stereo not drawn)
inactive: [1] -10.6% | [2] -6.05% | [3] 6.95% | [4] 19.2% | [5] 3.35% | [6] 10.1%

Oc1ccc(N=Cc2ccc(C=Nc3ccc(O)cc3)cc2)cc1
inactive: [1] -22.9% | [2] -12.6% | [3] -19% | [4] -7.7% | [5] -13.4% | [6] -16.4%

C=C(C)C(=O)O[C@@H]1C[C@@]2(C)O[C@@H]2C[C@H](O)/C(C)=C/[C@H]2OC(=O)C(=C)[C@@H]21
inactive: [1] -19.6% | [2] -33.1% | [3] -22.5% | [4] 0.35% | [5] -16.5% | [6] -43.1%

CN1C(=O)NC(C)(C)C1=O
inactive: [1] -1.5% | [2] 3.3% | [3] -1.75% | [4] -13.7% | [5] -8.45% | [6] -4.95%

CCC1(CC)OC(=O)C(=O)N1N(C)C
inactive: [1] -16.9% | [2] -0.8% | [3] -13.9% | [4] -15.2% | [5] -10.9% | [6] -13.7%

NC1C2C=CC(C2)C1C(=O)O (stereo not drawn)
inactive: [1] -0.65% | [2] -0.25% | [3] -50.4% | [4] 4% | [5] -26.6% | [6] -17.3%

Cc1ccc[n+]([O-])c1Cl
inactive: [1] 1.55% | [2] 14.2% | [3] -8.55% | [4] -34.2% | [5] 11.2% | [6] 4.2%

CC1CCC2(CC1)CC(=O)N(N1CCCCC1)C2=O (stereo not drawn)
inactive: [1] 11.3% | [2] 10.8% | [3] 26.8% | [4] 17.1% | [5] 3.3% | [6] 23.9%

CCN(CC)/C(C=[N+]=[N-])=N\C(N)=N\S(=O)(=O)c1ccc(OC)cc1
inactive: [1] -37.2% | [2] -13.9% | [3] -13.8% | [4] -28% | [5] 4.05% | [6] 13.4%

CCCS(=O)(=O)CCCCCCCCCCC(=O)O
inactive: [1] -5.45% | [2] -11.4% | [3] -7.8% | [4] -28.7% | [5] -7.15% | [6] -6.2%

COc1ccc(C(O)C(=O)c2nc3ccc(Cl)cc3[nH]c2=O)cc1 (stereo not drawn)
inactive: [1] -30.1% | [2] -28.6% | [3] -22.2% | [4] -33.7% | [5] -16.6% | [6] -20.2%

CCOC(=O)C1(Cc2ccc3c(c2)CCC3)Cc2cc3c(cc2C1=O)CCC3 (stereo not drawn)
inactive: [1] -11.1% | [2] -28.1% | [3] -17.9% | [4] 19.1% | [5] 14.2% | [6] -2.55%

O=C(c1cccs1)c1cccs1
inactive: [1] -6.4% | [2] -12.9% | [3] -17.6% | [4] -67% | [5] 8.3% | [6] -8.45%

O=C(CC[n+]1ccccc1)Nc1ccc(F)cc1F
inactive: [1] 11.4% | [2] -1.55% | [3] 26.1% | [4] 20.9% | [5] 33.6% | [6] 17.3%

CN1CCN(CC(=O)N2c3ccccc3Sc3cc4ccccc4cc32)CC1
inactive: [1] 2.3% | [2] -3.3% | [3] -30% | [4] -1.95% | [5] -13.7% | [6] 28.6%

CCCc1nc(N)[nH]c(=O)c1I
inactive: [1] -26% | [2] -9.1% | [3] -15.1% | [4] 5.3% | [5] 7.8% | [6] 0.45%

COC(CNCCO)c1ccccc1 (stereo not drawn)
inactive: [1] 3.1% | [2] -17.6% | [3] -0.45% | [4] -89.2% | [5] -6.15% | [6] -5.45%

CCOC(=O)CC(=O)c1cc(OC)c(OC)c(OC)c1
inactive: [1] 7.05% | [2] 16.8% | [3] 8.4% | [4] -75% | [5] 39.9% | [6] 20.4%

CCC(Oc1ccc(OC)c2c1C(=O)CCC2)C(=O)O (stereo not drawn)
inactive: [1] 5.95% | [2] 1% | [3] -18.9% | [4] 11.4% | [5] -0.85% | [6] 7.55%

Cc1cc(C)c2ccc(=O)[nH]c2n1
inactive: [1] -2.8% | [2] -9% | [3] 2.6% | [4] -3.05% | [5] 8.75% | [6] 8.2%

Cc1nc(N)sc1C(=O)/C=C/c1ccc([N+](=O)[O-])cc1
inactive: [1] 16.2% | [2] -2.6% | [3] -15.7% | [4] 20.8% | [5] 15.1% | [6] 9.45%

NCC(c1ccccc1)C1CCCCC1 (stereo not drawn)
inactive: [1] 13.2% | [2] -2.35% | [3] 5.05% | [4] -7.5% | [5] -3.9% | [6] 15%

CC1(S)CCC2CC1C2(C)C (stereo not drawn)
inactive: [1] -15.7% | [2] -54.1% | [3] -35% | [4] 4.95% | [5] -27.4% | [6] -12.1%

COc1cccc(NC(=O)CC(=O)NN2C(=O)/C(=C/c3ccc(N(CCC#N)CCC#N)cc3)N=C2c2cc([N+](=O)[O-])ccc2Cl)c1
inactive: [1] 17.4% | [2] -5.05% | [3] 16.4% | [4] -6.7% | [5] 0.3% | [6] 14.6%

CNc1nc(NC)nc(-c2ccccc2)n1
inactive: [1] -25.2% | [2] -16.1% | [3] -26.9% | [4] -55% | [5] -22.6% | [6] -22.9%

COC(=O)c1nc2c3c(cccc3c1C(=O)OC)Nc1ccccc1-2
inactive: [1] -3.2% | [2] 9.65% | [3] 0.35% | [4] 28.5% | [5] 19.4% | [6] -39.4%

C#CC[N+](C)(CC#C)CC#C
inactive: [1] 9.85% | [2] 7.8% | [3] 13% | [4] 11.9% | [5] 9.7% | [6] 9.2%

N#C/C(=C\c1ccc[nH]1)C(=O)c1ccccc1
inactive: [1] -5.7% | [2] -11.8% | [3] -18.9% | [4] 16.5% | [5] 1.15% | [6] -28.6%

c1ccc(CC2COC(c3cccs3)=N2)cc1 (stereo not drawn)
inactive: [1] 26.9% | [2] -13.2% | [3] 21.6% | [4] 18.1% | [5] 31.2% | [6] 9%

O=C1C(=O)c2ccccc2C(O)=C1c1ccc(Br)cc1
inactive: [1] 8.85% | [2] -9.5% | [3] -2.8% | [4] -4.9% | [5] -3.65% | [6] -8.9%
